Experimental data taken from PubChem BioAssay (NCI).
Compounds without any hit were thinned out: in the full panel of roughly 83,000, 20% have a hit.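 Method: cells in 96-well plates; compound added at one concentration; 48 h incubation; percent growth measured; values under 10 scored active.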 Active and inactive are the calls of the source.

Tests used:
Assay in all cases: NCI-60 one-dose screen, 48 h (100 = growth as untreated, 0 = no growth, -100 = all killed)
Details in all cases: 10 µM unless noted
DU-145 prostate = system: DU-145 prostate
K-562 leukemia = system: K-562 leukemia
MALME-3M melanoma = system: MALME-3M melanoma
MDA-MB-231 breast = system: MDA-MB-231 breast
RXF 393 renal = system: RXF 393 renal
SF-268 CNS = system: SF-268 CNS
SF-295 CNS = system: SF-295 CNS
SF-539 CNS = system: SF-539 CNS
UACC-257 melanoma = system: UACC-257 melanoma
M14 melanoma = system: M14 melanoma
HCT-15 colon = system: HCT-15 colon
HT29 colon = system: HT29 colon
SNB-75 CNS = system: SNB-75 CNS
SNB-19 CNS = system: SNB-19 CNS
U251 CNS = system: U251 CNS
PC-3 prostate = system: PC-3 prostate
SK-MEL-5 melanoma = system: SK-MEL-5 melanoma
UACC-62 melanoma = system: UACC-62 melanoma
LOX IMVI melanoma = system: LOX IMVI melanoma
SK-MEL-28 melanoma = system: SK-MEL-28 melanoma

Measured: growth

COc1ccc(-c2cc(-c3ccc(N(C)C)cc3)nc(NC(=O)c3cccnc3)n2)cc1
inactive: DU-145 prostate 99.5% | K-562 leukemia 93.3% | MALME-3M melanoma 120% | MDA-MB-231 breast 93.8% | RXF 393 renal 107% | SF-268 CNS 90.6% | SF-295 CNS 104% | SF-539 CNS 94.3% | UACC-257 melanoma 120% | M14 melanoma 124% | HCT-15 colon 95% | HT29 colon 108% | SNB-75 CNS 99% | SNB-19 CNS 93.2% | U251 CNS 98.9% | PC-3 prostate 90.3% | SK-MEL-5 melanoma 97.1% | UACC-62 melanoma 95.1% | LOX IMVI melanoma 97.1% | SK-MEL-28 melanoma 106%

NC(=O)[C@@H]1Cc2ccccc2CN1C(=O)c1ccc2c(c1)Cc1ccccc1-2
inactive: DU-145 prostate 86% | K-562 leukemia 58.9% | MALME-3M melanoma 87.3% | MDA-MB-231 breast 98.4% | RXF 393 renal 91.9% | SF-268 CNS 87.3% | SF-295 CNS 79.8% | SF-539 CNS 97.6% | UACC-257 melanoma 94.9% | M14 melanoma 87.4% | HCT-15 colon 74.6% | HT29 colon 89.1% | SNB-75 CNS 85.7% | SNB-19 CNS 86.7% | U251 CNS 83% | PC-3 prostate 61.9% | SK-MEL-5 melanoma 46.6% | LOX IMVI melanoma 90.8% | SK-MEL-28 melanoma 116%
active: UACC-62 melanoma -36.9%

Cc1csc(Nc2nc(-c3cccc(Cl)c3)nc(C(Cl)(Cl)Cl)n2)n1
active: DU-145 prostate -30.4% | MDA-MB-231 breast 9.88% | RXF 393 renal -2.8% | HT29 colon 2.7% | SNB-75 CNS 3.48%
inactive: K-562 leukemia 65.6% | MALME-3M melanoma 102% | SF-268 CNS 65.8% | SF-295 CNS 34.1% | SF-539 CNS 34% | UACC-257 melanoma 36.2% | M14 melanoma 88.3% | HCT-15 colon 53.9% | SNB-19 CNS 39.9% | U251 CNS 19.9% | PC-3 prostate 39.7% | SK-MEL-5 melanoma 88.8% | UACC-62 melanoma 74.2% | LOX IMVI melanoma 91.1% | SK-MEL-28 melanoma 39.5%

Cc1c2cnccc2c(C)c2c1c1cc(C(=O)O)ccc1n2C
active: DU-145 prostate 4.3% | K-562 leukemia 9.3% | MALME-3M melanoma -31.8% | MDA-MB-231 breast 3.08% | RXF 393 renal -72.1% | SF-268 CNS 0.973% | SF-295 CNS -2.38% | SF-539 CNS -24.5% | UACC-257 melanoma -31.4% | M14 melanoma -0.906% | HCT-15 colon 1.03% | HT29 colon 7.11% | SNB-75 CNS -7.4% | SNB-19 CNS 2.23% | U251 CNS 0.0209% | SK-MEL-5 melanoma -84.7% | UACC-62 melanoma -55% | LOX IMVI melanoma -27.1% | SK-MEL-28 melanoma -27.4%
inactive: PC-3 prostate 10.4%

CC(=O)O[C@H]1CC[C@@]2(C)C(=CC[C@@H]3[C@@H]2CC[C@]2(C)C(Cl)=C(c4nc5ccc(Cl)cn5c4NC(C)(C)C)C[C@@H]32)C1
inactive: DU-145 prostate 95.8% | K-562 leukemia 85.4% | MALME-3M melanoma 66.7% | MDA-MB-231 breast 87.5% | RXF 393 renal 90.1% | SF-268 CNS 101% | SF-295 CNS 93.2% | SF-539 CNS 97.6% | UACC-257 melanoma 98.9% | M14 melanoma 93.1% | HCT-15 colon 100% | HT29 colon 102% | SNB-75 CNS 76.4% | SNB-19 CNS 85.1% | U251 CNS 88.5% | PC-3 prostate 82.9% | SK-MEL-5 melanoma 95.2% | UACC-62 melanoma 73.6% | LOX IMVI melanoma 89.8% | SK-MEL-28 melanoma 94.4%

Cc1ccc2nc(/C=C/c3ccc(N(C)C)cc3)cc(C)c2c1
inactive: DU-145 prostate 47.2% | K-562 leukemia 19.8% | MALME-3M melanoma 39.8% | MDA-MB-231 breast 38.4% | RXF 393 renal 29.4% | SF-268 CNS 37.3% | SF-295 CNS 12.5% | UACC-257 melanoma 62.1% | M14 melanoma 13.2% | HCT-15 colon 18% | SNB-75 CNS 14.5% | SNB-19 CNS 26.2% | U251 CNS 26.2% | PC-3 prostate 38.9% | SK-MEL-5 melanoma 33.3% | UACC-62 melanoma 23.2% | LOX IMVI melanoma 34.1% | SK-MEL-28 melanoma 48.1%
active: SF-539 CNS 9.33% | HT29 colon 2.01%

O=C(/C=C/c1ccc(Cl)cc1)c1ccc(Nc2ccnc3cc(Cl)ccc23)cc1
active: RXF 393 renal -41.4% | SF-295 CNS 9.54%
inactive: DU-145 prostate 145% | K-562 leukemia 27.8% | MALME-3M melanoma 79.9% | MDA-MB-231 breast 48.4% | SF-268 CNS 164% | SF-539 CNS 122% | UACC-257 melanoma 93.4% | M14 melanoma 84.5% | HCT-15 colon 56.1% | HT29 colon 30.6% | SNB-75 CNS 92.5% | SNB-19 CNS 99.7% | U251 CNS 52.7% | PC-3 prostate 70.9% | SK-MEL-5 melanoma 53.3% | UACC-62 melanoma 92.8% | LOX IMVI melanoma 83.3% | SK-MEL-28 melanoma 104%

CCOC(=O)c1c(C)c2c(n1Cc1ccccc1)CSc1cc(C#N)c(=O)[nH]c1-2
inactive: DU-145 prostate 83.9% [100 µM] | K-562 leukemia 75.5% [100 µM] | MALME-3M melanoma 55% [100 µM] | MDA-MB-231 breast 54.8% [100 µM] | RXF 393 renal 26.6% [100 µM] | SF-268 CNS 67.5% [100 µM] | SF-295 CNS 43.6% [100 µM] | SF-539 CNS 52.6% [100 µM] | UACC-257 melanoma 121% [100 µM] | M14 melanoma 90.4% [100 µM] | HCT-15 colon 66.3% [100 µM] | HT29 colon 71% [100 µM] | SNB-75 CNS 25.4% [100 µM] | SNB-19 CNS 89.3% [100 µM] | U251 CNS 49.8% [100 µM] | PC-3 prostate 70% [100 µM] | SK-MEL-5 melanoma 100% [100 µM] | UACC-62 melanoma 70.9% [100 µM] | LOX IMVI melanoma 72.9% [100 µM] | SK-MEL-28 melanoma 105% [100 µM]

COc1cccc(/C=C/C(=O)/C=C(/C=C/c2cccc(OC)c2OC)OB(F)F)c1OC
inactive: DU-145 prostate 55.7% | K-562 leukemia 32.9% | MALME-3M melanoma 32% | MDA-MB-231 breast 60.3% | RXF 393 renal 102% | SF-268 CNS 95.3% | SF-295 CNS 103% | SF-539 CNS 57.7% | UACC-257 melanoma 28.6% | M14 melanoma 61.7% | HCT-15 colon 29.4% | HT29 colon 49.2% | SNB-75 CNS 65.8% | SNB-19 CNS 77.7% | U251 CNS 36.4% | PC-3 prostate 57.9% | SK-MEL-5 melanoma 93.4% | UACC-62 melanoma 42.4% | LOX IMVI melanoma 18.2% | SK-MEL-28 melanoma 50.7%

O=C1CCC(C(=O)N/N=C/c2ccc([N+](=O)[O-])cc2)N1 (stereo not given)
inactive: DU-145 prostate 103% | K-562 leukemia 103% | MALME-3M melanoma 101% | MDA-MB-231 breast 109% | RXF 393 renal 111% | SF-268 CNS 96.7% | SF-295 CNS 99.7% | SF-539 CNS 93.7% | UACC-257 melanoma 106% | M14 melanoma 104% | HCT-15 colon 98.9% | HT29 colon 104% | SNB-75 CNS 75.4% | SNB-19 CNS 99.9% | U251 CNS 102% | PC-3 prostate 95.3% | SK-MEL-5 melanoma 104% | UACC-62 melanoma 100% | LOX IMVI melanoma 91.9% | SK-MEL-28 melanoma 111%

Cn1ccnc1C(=O)/C=C/c1ccc(CC(=O)Nc2cc(F)c(F)c(F)c2)cc1
inactive: K-562 leukemia 12.6% | MALME-3M melanoma 83.2% | SF-268 CNS 15.5% | SF-295 CNS 51.5% | UACC-257 melanoma 80.2% | M14 melanoma 62.7% | HT29 colon 10.7% | SNB-19 CNS 20.3% | PC-3 prostate 26.1% | SK-MEL-5 melanoma 62.5% | UACC-62 melanoma 43.9% | SK-MEL-28 melanoma 93.5%
active: DU-145 prostate 3% | MDA-MB-231 breast 6.11% | RXF 393 renal -15.6% | SF-539 CNS -19.5% | HCT-15 colon 9.67% | SNB-75 CNS -3.33% | U251 CNS 8.83% | LOX IMVI melanoma -3.99%

CSc1nn2c(-c3cc4cc(Br)ccc4oc3=O)ccnc2c1C#N
inactive: DU-145 prostate 110% | K-562 leukemia 104% | MALME-3M melanoma 120% | MDA-MB-231 breast 105% | RXF 393 renal 109% | SF-268 CNS 103% | SF-295 CNS 103% | SF-539 CNS 106% | UACC-257 melanoma 106% | M14 melanoma 104% | HCT-15 colon 102% | HT29 colon 114% | SNB-75 CNS 90.5% | SNB-19 CNS 105% | U251 CNS 102% | PC-3 prostate 105% | SK-MEL-5 melanoma 101% | UACC-62 melanoma 99.7% | LOX IMVI melanoma 97.4% | SK-MEL-28 melanoma 105%

COc1ccc2c(c1)c(-c1nc(-c3cn(C)c4ccncc34)cs1)cn2C
active: DU-145 prostate -21.9% | K-562 leukemia -48.9% | MALME-3M melanoma -53.6% | MDA-MB-231 breast -61.2% | RXF 393 renal -91.7% | M14 melanoma -90.3% | HCT-15 colon -22.1% | HT29 colon -58.1% | U251 CNS -74.9% | PC-3 prostate -17.1% | SK-MEL-5 melanoma -22.8% | LOX IMVI melanoma -92.3%
inactive: SF-268 CNS 88.5% | SF-295 CNS 55.3% | SF-539 CNS 57.4% | UACC-257 melanoma 114% | SNB-75 CNS 120% | SNB-19 CNS 20.9% | UACC-62 melanoma 107% | SK-MEL-28 melanoma 86.8%

COc1ccc(/C=C2/CCc3cc4ccc(OC)cc4[o+]c32)c(O)c1
inactive: DU-145 prostate 76.7% | K-562 leukemia 39.1% | MALME-3M melanoma 16.9% | MDA-MB-231 breast 36.7% | RXF 393 renal 71.4% | SF-268 CNS 82.2% | SF-295 CNS 106% | SF-539 CNS 109% | UACC-257 melanoma 87.4% | M14 melanoma 26% | HT29 colon 29.6% | SNB-75 CNS 90.9% | SNB-19 CNS 63.1% | U251 CNS 69.4% | SK-MEL-5 melanoma 67.8% | UACC-62 melanoma 47.5% | SK-MEL-28 melanoma 47.8%
active: HCT-15 colon 4.44% | PC-3 prostate 8.84% | LOX IMVI melanoma 7.79%

COc1ccccc1-c1nc2ccc3[nH]ncc3c2c2c1CCCC2
inactive: DU-145 prostate 73.5% | K-562 leukemia 83.3% | MALME-3M melanoma 99.2% | MDA-MB-231 breast 62.4% | RXF 393 renal 51.2% | SF-268 CNS 55.6% | SF-295 CNS 70.5% | SF-539 CNS 50.5% | UACC-257 melanoma 86.4% | M14 melanoma 76.3% | HCT-15 colon 88.6% | HT29 colon 67.5% | SNB-75 CNS 38.3% | SNB-19 CNS 85.6% | U251 CNS 96.7% | PC-3 prostate 82% | SK-MEL-5 melanoma 83.4% | UACC-62 melanoma 71.3% | LOX IMVI melanoma 80.5% | SK-MEL-28 melanoma 89.2%
